Measurements as given in PubChem BioAssay (NCATS).
Inconclusive results are not listed. Values without a mark were called inactive. Calls of active or inactive are those of the source. The call rests on the fitted dose curve; in most records, active means well fitted curve in the direction sought with a large enough effect; inconclusive means small, poorly fitted or top-dose-only effect, or another doubt; inactive means no such curve, though single readings can be large; an effect the other way counts as inactive or inconclusive.

Each compound was assayed against Protein phosphatase 1D (Homo sapiens) (UniProt O15297) (assay: RapidFire Mass Spectrometry qHTS Assay for Modulators of WT P53-Induced Phosphatase 1 (WIP1) (AID 1347424;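 further: amount of dephosphorylated VEPPL-S-QETFS peptide product formed by WIP1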; further: potency means the concentration at half of the fitted maximal effect;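 on activity change, negative = inhibition: plate controls were DMSO wells for no effect and GSK830371 inhibitor control at 10 µM for full effect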)). Details: WIP1 dephosphorylation of phosphopeptide, RapidFire MS; series mostly up to 63 µM; activity change, negative = inhibition: at the top concentration.
In short: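 WIP1 (10 nM final) was preincubated 1 h at room temperature with compounds in Tris-HCl pH 7.5, 30 mM MgCl2, TCEP, EGTA, BSA; 2 uM VEPPL-pS-QETFS phosphopeptide was added for 5 min, quenched with formic acid, and dephosphorylated product quantified by RapidFire MS.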

Chain of Protein phosphatase 1D (Homo sapiens) (O15297 whole entry, looked up): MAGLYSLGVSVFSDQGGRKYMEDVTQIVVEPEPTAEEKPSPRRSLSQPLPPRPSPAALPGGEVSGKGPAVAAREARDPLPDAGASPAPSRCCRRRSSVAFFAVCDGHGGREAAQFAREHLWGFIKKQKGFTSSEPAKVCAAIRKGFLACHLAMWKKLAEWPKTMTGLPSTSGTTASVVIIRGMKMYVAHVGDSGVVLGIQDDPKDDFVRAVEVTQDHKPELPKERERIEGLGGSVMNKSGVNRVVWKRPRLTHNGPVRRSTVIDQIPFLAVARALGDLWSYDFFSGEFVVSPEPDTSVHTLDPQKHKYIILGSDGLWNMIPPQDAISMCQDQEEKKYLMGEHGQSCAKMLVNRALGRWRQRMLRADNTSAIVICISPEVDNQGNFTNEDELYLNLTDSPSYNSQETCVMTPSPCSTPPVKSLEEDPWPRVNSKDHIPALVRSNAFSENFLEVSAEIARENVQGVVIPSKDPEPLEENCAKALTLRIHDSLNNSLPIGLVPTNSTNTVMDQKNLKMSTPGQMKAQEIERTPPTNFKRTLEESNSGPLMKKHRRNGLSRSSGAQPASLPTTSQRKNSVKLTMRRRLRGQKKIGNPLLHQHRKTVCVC

Row | SMILES | activity change, negative = inhibition | Potency
1 | O=C(CCCN1CCC(O)(c2ccc(Cl)cc2)CC1)c1ccc(F)cc1 | 9.54% | 
2 | Cc1cn([C@H]2C=C[C@@H](CO)O2)c(=O)[nH]c1=O | -0.797% | 
3 | CCOC(=O)Nc1ccc(NCc2ccc(F)cc2)nc1N | -3.56% | 
4 | Clc1ccc2nsnc2c1NC1=NCCN1 | 1.71% | 
5 | O=C(c1ccc(F)cc1)C1CCN(CCn2c(=O)[nH]c3ccccc3c2=O)CC1 | 0.665% | 
6 | CC[C@@]1(O)C(=O)OCc2c1cc1n(c2=O)Cc2cc3c(CN(C)C)c(O)ccc3nc2-1 | -5.47% | 
7 | CN(C)CCCN1c2ccccc2CCc2ccc(Cl)cc21 | 41.2% | 
8 | CC[N+](CC)(CC)CCOc1cccc(OCC[N+](CC)(CC)CC)c1OCC[N+](CC)(CC)CC | -5.62% | 
9 | NC(=O)NO | 2.02% | 
10 | Clc1ccc2c(c1)C(N1CCNCC1)=Nc1ccccc1O2 | -1.33% | 
11 | CC(CCc1ccc(O)cc1)NCCc1ccc(O)c(O)c1 (centres undefined) | 7.63% | 
12 | OCCN(CCO)c1nc(N2CCCCC2)c2nc(N(CCO)CCO)nc(N3CCCCC3)c2n1 | 35.9% | 
13 | COc1cc2nc(N(C)CCCNC(=O)C3CCCO3)nc(N)c2cc1OC (centres undefined) | 0.792% | 
14 | COc1ccc(C2CNC(=O)C2)cc1OC1CCCC1 (centres undefined) | -2.33% | 
15 | CN(Cc1cnc2nc(N)nc(N)c2n1)c1ccc(C(=O)N[C@@H](CCC(=O)O)C(=O)O)cc1 | -0.397% | 
16 | Nc1nc2c(ncn2COC(CO)CO)c(=O)[nH]1 | 6.26% | 
17 | O=c1[nH]cc(F)c(=O)[nH]1 | 0.472% | 

Row | SMILES | activity change, negative = inhibition | Potency
18 | Clc1ccc(C(c2ccccc2Cl)C(Cl)Cl)cc1 (centres undefined) | 9.98% | 
19 | NC(=O)OCC(COC(N)=O)c1ccccc1 | 19.4% | 
20 | Nc1ccn([C@H]2CC[C@@H](CO)O2)c(=O)n1 | 37.6% | 
21 | Nc1c2c(nc3ccccc13)CCCC2 | 8.31% | 
22 | CN1CCN(CCCN2c3ccccc3Sc3ccc(Cl)cc32)CC1 | 26.7% | 
23 | CN1CCN2c3ccccc3Cc3ccccc3C2C1 (centres undefined) | -10.3% | 
24 | CC(C)(C)C(=O)Oc1ccc(S(=O)(=O)Nc2ccccc2C(=O)NCC(=O)O)cc1 | 0.302% | 
25 | CC1COc2c(N3CCN(C)CC3)c(F)cc3c(=O)c(C(=O)O)cn1c23 (centres undefined) | 5.84% | 
26 | C[C@H]1c2cccc(O)c2C(O)=C2C(=O)[C@]3(O)C(O)=C(C(N)=O)C(=O)[C@@H](N(C)C)[C@@H]3[C@@H](O)[C@@H]21 | -6.18% | 
27 | COc1ccccc1OCCNCC(O)COc1cccc2[nH]c3ccccc3c12 (centres undefined) | 35.6% | 
28 | CCOC(=O)c1ncn2c1CN(C)C(=O)c1cc(F)ccc1-2 | 9.28% | 
29 | O=C1c2c(O)ccc(O)c2C(=O)c2c(NCCNCCO)ccc(NCCNCCO)c21 | 12.2% | 
30 | CCC1(C)CC(=O)NC1=O (centres undefined) | -1.42% | 
31 | Cc1ccc(C(=O)Nc2ccc(S(=O)(=O)O)c3cc(S(=O)(=O)O)cc(S(=O)(=O)O)c23)cc1NC(=O)c1cccc(NC(=O)Nc2cccc(C(=O)Nc3cc(C(=O)Nc4ccc(S(=O)(=O)O)c5cc(S(=O)(=O)O)cc(S(=O)(=O)O)c45)ccc3C)c2)c1 |  | 3.98 µM (active)
32 | Nc1nnc(-c2cccc(Cl)c2Cl)c(N)n1 | 8.73% | 
33 | CCc1cccc2c3c([nH]c12)C(CC)(CC(=O)O)OCC3 (centres undefined) | -0.518% | 

What follows are compounds tested against Protein phosphatase 1D (Homo sapiens) (UniProt O15297) (assay: Rhodamine-PBP qHTS Assay for Modulators of WT P53-Induced Phosphatase 1 (WIP1) (AID 1347425; further: % of control where 0% means no effect)). Details: recombinant WIP1, Rhodamine-PBP phosphate fluorescence, real-time; series mostly up to 57.5 µM; activity change, negative = inhibition: at the top concentration.
In short: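 Steps: enzyme with Rh-PBP sensor and compounds, room-temperature incubation of 1 hr, baseline read, addition of VEPPL-pS-QETFS (10 uM final), kinetic fluorescence reads at 525/598 nm. Activity equals final minus baseline signal.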

Row | SMILES | activity change, negative = inhibition
34 | O=C(CCCN1CCC(O)(c2ccc(Cl)cc2)CC1)c1ccc(F)cc1 | -7.86%
35 | Cc1cn([C@H]2C=C[C@@H](CO)O2)c(=O)[nH]c1=O | 12.3%
36 | Clc1ccc2nsnc2c1NC1=NCCN1 | 4.27%
37 | O=C(c1ccc(F)cc1)C1CCN(CCn2c(=O)[nH]c3ccccc3c2=O)CC1 | 18.4%
38 | CC[C@@]1(O)C(=O)OCc2c1cc1n(c2=O)Cc2cc3c(CN(C)C)c(O)ccc3nc2-1 | 2.7%
39 | CN(C)CCCN1c2ccccc2CCc2ccc(Cl)cc21 | 25.8%
40 | CC[N+](CC)(CC)CCOc1cccc(OCC[N+](CC)(CC)CC)c1OCC[N+](CC)(CC)CC | 12.1%
41 | NC(=O)NO | 13.2%
42 | Clc1ccc2c(c1)C(N1CCNCC1)=Nc1ccccc1O2 | 18.4%
43 | CC(CCc1ccc(O)cc1)NCCc1ccc(O)c(O)c1 (centres undefined) | 11.7%
44 | OCCN(CCO)c1nc(N2CCCCC2)c2nc(N(CCO)CCO)nc(N3CCCCC3)c2n1 | -18.4%
45 | COc1cc2nc(N(C)CCCNC(=O)C3CCCO3)nc(N)c2cc1OC (centres undefined) | 23.3%
46 | COc1ccc(C2CNC(=O)C2)cc1OC1CCCC1 (centres undefined) | 4.2%
47 | CN(Cc1cnc2nc(N)nc(N)c2n1)c1ccc(C(=O)N[C@@H](CCC(=O)O)C(=O)O)cc1 | 6.64%
48 | Nc1nc2c(ncn2COC(CO)CO)c(=O)[nH]1 | 11.1%
49 | O=c1[nH]cc(F)c(=O)[nH]1 | 1%

Row | SMILES | activity change, negative = inhibition
50 | Clc1ccc(C(c2ccccc2Cl)C(Cl)Cl)cc1 (centres undefined) | 3.84%
51 | NC(=O)OCC(COC(N)=O)c1ccccc1 | 14.8%
52 | Nc1ccn([C@H]2CC[C@@H](CO)O2)c(=O)n1 | 0.618%
53 | Nc1c2c(nc3ccccc13)CCCC2 | 5.72%
54 | CN1CCN(CCCN2c3ccccc3Sc3ccc(Cl)cc32)CC1 | 23.9%
55 | CN1CCN2c3ccccc3Cc3ccccc3C2C1 (centres undefined) | 10.4%
56 | CC(C)(C)C(=O)Oc1ccc(S(=O)(=O)Nc2ccccc2C(=O)NCC(=O)O)cc1 | 3.86%
57 | CC1COc2c(N3CCN(C)CC3)c(F)cc3c(=O)c(C(=O)O)cn1c23 (centres undefined) | 18.9%
58 | C[C@H]1c2cccc(O)c2C(O)=C2C(=O)[C@]3(O)C(O)=C(C(N)=O)C(=O)[C@@H](N(C)C)[C@@H]3[C@@H](O)[C@@H]21 | -10.7%
59 | COc1ccccc1OCCNCC(O)COc1cccc2[nH]c3ccccc3c12 (centres undefined) | -8.57%
60 | CCOC(=O)c1ncn2c1CN(C)C(=O)c1cc(F)ccc1-2 | -7.34%
61 | O=C1c2c(O)ccc(O)c2C(=O)c2c(NCCNCCO)ccc(NCCNCCO)c21 | -17.9%
62 | CCC1(C)CC(=O)NC1=O (centres undefined) | 4.27%
63 | Nc1nnc(-c2cccc(Cl)c2Cl)c(N)n1 | 19.5%
64 | CCc1cccc2c3c([nH]c12)C(CC)(CC(=O)O)OCC3 (centres undefined) | -5.92%
